Compound activity (PubChem)
LASV entry inh: qHTS for Inhibitors of binding or entry into cells for Lassa Virus | 300,000 compounds, 1.2% hits | Lassa virus pseudotype entry inhibition, cell reporter | AID 540256, 2011 | Potency, µM (series often up to 37.9 µM), for the others: top-dose activity change, negative = inhibition, usual class: inhibitors; calls by dose curve; tested in HEK293 cells; note: potency is the fitted concentration of half-maximal effect; % is set by controls: 0 for no effect and ±100 for the full control effect; nearly all actives have a fitted effect of over 50% in size
CHX counter: Cycloheximide Counterscreen for Small Molecule Inhibitors of Shiga Toxin; cell reporter, cycloheximide protein synthesis inhibition counterscreen; max response, %; 300,000 compounds, 12% hits; in the data active = max response mostly above about 13%, no sharp cut-off; inactive = mostly below about 14%; note: read at 38.3 µM for the half of the compounds with a filed dose; 0% is about no effect
Shiga inhibitor: A qHTS for Small Molecule Inhibitors of Shiga Toxin | Vero cells, Shiga toxin protein synthesis inhibition reporter | inhibition, % at 38.7 µM | 290,000 compounds, 9.2% hits | AID 2315, 2010; in the data active = inhibition mostly above about 28%, no sharp cut-off; inactive = mostly below about 43%; note: 0% is about no effect
MARV entry inh: qHTS for inhibitors of binding or entry into cells for Marburg Virus; Marburg virus pseudotyped entry inhibition, cell reporter; AID 540276, 2011; Potency, µM (series often up to 37.8 µM), inactives show at the highest dose activity change, negative = inhibition, most hits filed as inhibitors; 300,000 compounds, 1.8% hits; calls by dose curve; tested in HEK293 cells; note: potency is the fitted concentration of half-maximal effect; % is set by controls: 0 for no effect and ±100 for the full control effect
Active calls of the source: *; [ ] = another dose, or the depositor's remark. Only some compounds are listed: those with a hit (about 12% of all), similar ones and a draw of the others.

`Cc1cccc(NC(=O)c2ccc3nc(N4CCOCC4)sc3c2)c1C` gave CHX counter 9.6 and Shiga inhibitor 15.9*.
Screening COc1ccccc1C1CC(=O)Oc2c(C(C)C)ccc(C)c21 (centres undefined) returned CHX counter -0.4 and Shiga inhibitor inactive.
For CCn1c2ccccc2c2cc(NC(=O)c3ccc(C)c([N+](=O)[O-])c3)ccc21 the results were LASV entry inh inconclusive, CHX counter 11.1, Shiga inhibitor 7.8 and MARV entry inh -19.0%.
For CC1CCCN(S(=O)(=O)c2ccc(C(=O)Nc3nnc(-c4ccco4)o3)cc2)C1 (centres undefined) the results were LASV entry inh inconclusive, CHX counter -0.8, Shiga inhibitor -5.7 and MARV entry inh inconclusive.
CCCc1nnc(-c2ccc(OC)cc2)o1 was read as LASV entry inh 6.8%, CHX counter 34.2*, Shiga inhibitor active and MARV entry inh inconclusive.
Screening CC1CCCN(C(=O)c2cc3c(Cl)nc4ccccc4c3s2)C1 (centres undefined) returned LASV entry inh -1.2%[46.1 µM] and MARV entry inh 23.1%[46.1 µM].
CCOC1(OCC)C(c2ccc(Cl)cc2)C(C#N)(C#N)C1(OCC)OCC (centres undefined) was read as LASV entry inh 20.6µM*, CHX counter 4.7, Shiga inhibitor 13.8 and MARV entry inh inconclusive.
Cc1ccc(NC(=S)NCCN(C2CCCCC2)C2CCCC2)cc1C was read as LASV entry inh inconclusive, CHX counter -3.7, Shiga inhibitor -6.3 and MARV entry inh 9.2µM*.
COc1ccc(/C=N/Nc2cn[nH]c(=O)c2Cl)cc1 was read as LASV entry inh -3.5%[46.1 µM], CHX counter 29.0*, Shiga inhibitor 59.6 and MARV entry inh 19.9%[46.1 µM].
Screening O=C(N/N=C/c1ccc(O)cc1O)c1ccncc1 returned CHX counter 2.4 and Shiga inhibitor 14.9.
`COc1ccc(C2=NN(CCC(=O)NCCc3ccccc3)C(=O)CC2)cc1` gave LASV entry inh -29.2%[46.1 µM].
For Cc1cccc(CSc2ncc(CO)n2Cc2ccc(F)cc2)c1 the results were LASV entry inh 13.6%[46.1 µM].
`Cc1ccc(-c2csc3ncnc(Nc4ccc(N5CCOCC5)cc4)c23)cc1` gave LASV entry inh 12.6µM*, CHX counter -3.3, Shiga inhibitor -3.7 and MARV entry inh inconclusive.
COc1ccc(O)c(C(=O)c2cc(C(=O)NCCc3ccccc3)c(=O)n(CCc3ccccc3)c2)c1 was read as LASV entry inh inconclusive, CHX counter 31.7*, Shiga inhibitor 18.9 and MARV entry inh inconclusive.
Screening O=C(N/N=C/c1[nH]c2ccccc2c1Cl)c1cccc(Br)c1 returned LASV entry inh -12.2%[46.1 µM], CHX counter 6.8, Shiga inhibitor 11.6 and MARV entry inh inconclusive.
Screening Cc1ccc(-c2cn3c(n2)SCC3)cc1 returned LASV entry inh inconclusive, CHX counter 43.1*, Shiga inhibitor 141.2* and MARV entry inh inconclusive.
Screening CCOC(=O)C1CCN(C(=O)c2ccccc2NC(=O)C2=C(C)OCCS2)CC1 returned CHX counter -1.9 and Shiga inhibitor -7.5.
Screening CC(=O)c1c(C)n(-c2cccc(C)c2)c2ccc(OC(=O)COc3ccccc3)cc12 returned LASV entry inh -13.3%[46.1 µM] and MARV entry inh -16.9%[46.1 µM].
For NC(=O)NNC(=S)Nc1cccc2ccccc12 the results were LASV entry inh 10.6%, CHX counter -0.6, Shiga inhibitor -19.5 and MARV entry inh 9.6%.
Screening CC(C)(C)CN1CCN(CC#Cc2ccccc2)CC1CCO (centres undefined) returned CHX counter 16.8* and Shiga inhibitor 33.9.
Cn1ncc(Cl)c1C(=O)Nc1ccncc1 was read as LASV entry inh -1.0%, CHX counter -1.1, Shiga inhibitor -3.4 and MARV entry inh -0.2%.
For O=C(O)c1cccc(NC(=O)c2ccc(N3C(=O)c4ccc(C(=O)Nc5cccc(C(=O)O)c5)cc4C3=O)cc2)c1 the results were LASV entry inh -18.3%, CHX counter 1.6, Shiga inhibitor 36.4 and MARV entry inh -2.2%[46.1 µM].
O=S(=O)(Nc1ccc(-c2cn3cccnc3n2)cc1)c1ccccc1 was read as LASV entry inh -37.8%, CHX counter 3.9, Shiga inhibitor 9.7 and MARV entry inh -24.2%[46.1 µM].
CCCCC(=O)Nc1nc2c(s1)COc1ccccc1-2 was read as CHX counter 37.7* and Shiga inhibitor 42.5*.
Cc1ccnc(NC(=O)c2cc3cc(F)ccc3s2)c1 was read as LASV entry inh inconclusive, CHX counter 45.4*, Shiga inhibitor 82.5* and MARV entry inh inconclusive.
`CN(C)CCCNC(=O)/C(=C\c1ccc(-c2ccc(Br)cc2)o1)NC(=O)c1ccccc1` gave LASV entry inh inconclusive, CHX counter -8.5, Shiga inhibitor -24.5 and MARV entry inh inconclusive.
`CN(C(=O)CC1C(=O)NCCN1Cc1ccc(F)c(F)c1)C1CCCCC1` (centres undefined) gave LASV entry inh 5.3%, CHX counter -1.8, Shiga inhibitor 18.1 and MARV entry inh 24.2%.
For CCNC(=O)c1ccc2c(c1)nc1n2CCCCC1 the results were LASV entry inh 0.9%[46.1 µM].
For CCOC(=O)/C(C#N)=C\c1ccc(N2CCN(C)CC2)cc1 the results were LASV entry inh -0.1%, CHX counter 25.9*, Shiga inhibitor 12.8 and MARV entry inh 15.1%.
For O=C(Nc1ccc(F)c(F)c1)c1ccc2c(c1)OCO2 the results were LASV entry inh -1.9%, CHX counter 94.2*, Shiga inhibitor 100.2* and MARV entry inh -10.8%.
`CC(C)c1onc(C(=O)Nc2ccc3c(c2)OCO3)c1[N+](=O)[O-]` gave CHX counter 33.1* and Shiga inhibitor 52.1*.
`CC1(C)CC(=O)C2=C(C1)OC(N)=C(C#N)C2C1CC=CCC1` (centres undefined) gave LASV entry inh -31.6%, CHX counter -1.3, Shiga inhibitor -3.4 and MARV entry inh 2.0%.
Screening COc1cccc(CN2CC(C(=O)N(C)C3CCOCC3)CCC2=O)c1 (centres undefined) returned LASV entry inh 1.0%[46.1 µM], CHX counter 14.4*, Shiga inhibitor 16.7 and MARV entry inh 9.6%[46.1 µM].
For CCOC(=O)N1CCC(NC(=O)c2ccc3c(c2)sc2nc(-c4cccc(OC)c4)cn23)CC1 the results were CHX counter 7.2 and Shiga inhibitor 35.1.
N#Cc1cc(-c2ccccc2)cnc1Sc1ccccc1 was read as LASV entry inh -10.2%, CHX counter 26.9*, Shiga inhibitor 55.2* and MARV entry inh 8.8%.
Screening Cc1ccc(C(=O)NC2CCCCCCC2)c(Cl)c1 returned CHX counter 16.3*.
For O=C1CCCC(O)=C1N=Nc1ccc2c(c1)OCO2 the results were LASV entry inh 19.1%, CHX counter 76.3*, Shiga inhibitor 47.5* and MARV entry inh inconclusive.
COc1ccccc1N1CCN(/N=C/c2cc(Br)ccc2F)CC1 was read as CHX counter 16.0* and Shiga inhibitor 21.9.
Screening Cc1cccc(C(=O)Nc2ccc(OCc3cc(=O)n4ccsc4n3)cc2)c1 returned LASV entry inh 6.1%[46.1 µM] and MARV entry inh 11.9%[46.1 µM].
Screening Cc1ccc(O)c(CNc2cnc3ccccc3c2)c1 returned LASV entry inh inconclusive, CHX counter 10.7 and MARV entry inh inconclusive.
